The nature of assay [1]: TOX21_p53_BLA_p2_viability: Viability Assessment in the Tox21 HCT-116 p53 Agonism Beta-lactamase Assay, Phase 2 (AID 2283591).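 Also: compound exposure lasted 16 h at 37 °C; actives lower the ATP signal meaning cytotoxicity.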 A digest of the protocol: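 HCT-116 p53-bla cells (4000/well) rested 5 h at 37C, then received compounds in DMSO (217-fold dilution) for 16 h at 37C, 5% CO2. After the CCF4 read, CellTiter-Glo was added; ATP luminescence was read after 30 min at room temperature.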

For assay [2], the target named is Cellular tumor antigen p53 (Homo sapiens) (UniProt P04637). As to the kind of experiment: TOX21_p53_BLA_p2_ratio: Tox21 HCT-116 p53 Agonism Beta-lactamase Assay, Ratio, Phase 2 (AID 2283592). The method, boiled down:
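Read-out is the blue/green (460/530 nm, 405 nm excitation) ratio after 2 h CCF4-AM loading, fitted as gain versus DMSO. Compounds, pinned at 217-fold dilution from DMSO stocks, stayed 16 h on HCT-116 beta-lactamase reporter cells seeded 5 h earlier.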

Assay [3] can be described thus: TOX21_p53_BLA_p3_viability: Viability Assessment in the Tox21 HCT-116 p53 Agonism Beta-lactamase Assay, Phase 3 (AID 2283593).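 Also: cells exposed to compound for 16 h before reading.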 The method, boiled down: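 HCT-116 cells (4000/well) rested 5 h at 37C, then got DMSO compounds by pin tool (217-fold dilution) for 16 h at 37C, 5% CO2. After the bla read, CellTiter-Glo was added and luminescence read at 30 min, room temperature.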

Assay [4] deals with Cellular tumor antigen p53 (Homo sapiens) (UniProt P04637). As to the kind of experiment: TOX21_p53_BLA_p3_ratio: Tox21 HCT-116 p53 Agonism Beta-lactamase Assay, Ratio, Phase 3 (AID 2283596). The method, boiled down:
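Cells were seeded at 4000/well, rested 5 h at 37C, then dosed with DMSO compound solutions (217-fold dilution) for 16 h. CCF4-AM substrate was loaded for 2 h at room temperature, and the 460/530 nm emission ratio was fitted for gain of signal versus DMSO.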

Assay [5] shares this target. As to the kind of experiment: TOX21_p53_BLA_p4_ratio: Tox21 HCT-116 p53 Agonism Beta-lactamase Assay, Ratio, Phase 4 (AID 2283601). A digest of the protocol:
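HCT116 cells carrying an inducible beta-lactamase reporter were plated at 4000 cells/well, rested 5 h, then exposed to compounds in DMSO (217-fold dilution) for 16 h at 37C. CCF4-AM substrate was loaded 2 h at room temperature; 460/530 nm emission ratio scored gain-of-signal versus DMSO.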

Assay [6] in a line: TOX21_p53_BLA_p5_viability: Viability Assessment in the Tox21 HCT-116 p53 Agonism Beta-lactamase Assay, Phase 5 (AID 2283600). A digest of the protocol:
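Viability came from CellTiter-Glo ATP luminescence, read after 30 min at room temperature. Before this, HCT-116 p53-bla cells (4000/well) had 16 hours of compound exposure at 37C, with DMSO stocks diluted 217-fold on transfer.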

For the next assay, the target named is PGR (gene 5241) (UniProt P06401). As to the kind of experiment: TOX21_PR_BLA_Followup_Antagonist_ratio: Tox21 HEK293 Progesterone Receptor (PR) Antagonism Beta-lactamase Follow-Up Assay, Ratio (AID 2283934).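 Also: PR-UAS-bla HEK293T cells stimulated with 1 nM R5020 agonist for 16 hr.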 The method, boiled down: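 Measured in PR-UAS-bla HEK293T cells co-treated with compound and 1 nM promegestone for 16 hr; beta-lactamase ratio read after 2 h FRET substrate loading, with parallel CellTiter-Glo cytotoxicity.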

The nature of assay [7]: TOX21_p53_BLA_p4_viability: Viability Assessment in the Tox21 HCT-116 p53 Agonism Beta-lactamase Assay, Phase 4 (AID 2283597).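 Also: hits lower the luminescence signal meaning cytotoxicity.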 A digest of the protocol: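 Cytotoxicity as reduced cellular ATP (CellTiter-Glo luminescence, 30 min room temperature), measured in the same wells following the CCF4 FRET p53 reading. Human HCT-116 cells received compounds in DMSO (217-fold dilution) for 16 h.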

The target of assay [8] is Cellular tumor antigen p53 (Homo sapiens) (UniProt P04637). As to the kind of experiment: TOX21_p53_BLA_p5_ratio: Tox21 HCT-116 p53 Agonism Beta-lactamase Assay, Ratio, Phase 5 (AID 2283599). A digest of the protocol:
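HCT-116 cells carrying a p53-inducible beta-lactamase reporter were seeded at 4000 cells/well and dosed after 5 h with compound in DMSO (217-fold dilution). After 16 h at 37C, CCF4-AM substrate was added for 2 h, and the 460/530 nm emission ratio was scored as gain-of-signal versus DMSO.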

Results filed as inconclusive are left out. Activity calls are given as the source filed them. The calls were made as follows: active = hit-call score of the fitted dose curve at least 0.9, where 1 is the maximum; inconclusive = response in the unintended direction; inactive = score below 0.9.

Chain of Cellular tumor antigen p53 (Homo sapiens) (P04637 whole entry, looked up): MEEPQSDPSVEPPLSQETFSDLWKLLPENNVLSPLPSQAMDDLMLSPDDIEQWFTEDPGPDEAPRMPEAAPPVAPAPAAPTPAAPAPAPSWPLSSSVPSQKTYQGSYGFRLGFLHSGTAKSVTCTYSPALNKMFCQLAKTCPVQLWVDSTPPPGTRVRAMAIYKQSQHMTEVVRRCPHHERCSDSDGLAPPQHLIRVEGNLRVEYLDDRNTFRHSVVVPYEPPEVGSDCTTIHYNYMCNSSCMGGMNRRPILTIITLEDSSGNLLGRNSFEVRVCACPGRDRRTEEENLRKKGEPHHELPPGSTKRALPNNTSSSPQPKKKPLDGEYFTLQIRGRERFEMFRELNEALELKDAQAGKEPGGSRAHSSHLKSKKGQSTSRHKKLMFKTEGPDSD
Chain of PGR (gene 5241) (P06401 whole entry, looked up): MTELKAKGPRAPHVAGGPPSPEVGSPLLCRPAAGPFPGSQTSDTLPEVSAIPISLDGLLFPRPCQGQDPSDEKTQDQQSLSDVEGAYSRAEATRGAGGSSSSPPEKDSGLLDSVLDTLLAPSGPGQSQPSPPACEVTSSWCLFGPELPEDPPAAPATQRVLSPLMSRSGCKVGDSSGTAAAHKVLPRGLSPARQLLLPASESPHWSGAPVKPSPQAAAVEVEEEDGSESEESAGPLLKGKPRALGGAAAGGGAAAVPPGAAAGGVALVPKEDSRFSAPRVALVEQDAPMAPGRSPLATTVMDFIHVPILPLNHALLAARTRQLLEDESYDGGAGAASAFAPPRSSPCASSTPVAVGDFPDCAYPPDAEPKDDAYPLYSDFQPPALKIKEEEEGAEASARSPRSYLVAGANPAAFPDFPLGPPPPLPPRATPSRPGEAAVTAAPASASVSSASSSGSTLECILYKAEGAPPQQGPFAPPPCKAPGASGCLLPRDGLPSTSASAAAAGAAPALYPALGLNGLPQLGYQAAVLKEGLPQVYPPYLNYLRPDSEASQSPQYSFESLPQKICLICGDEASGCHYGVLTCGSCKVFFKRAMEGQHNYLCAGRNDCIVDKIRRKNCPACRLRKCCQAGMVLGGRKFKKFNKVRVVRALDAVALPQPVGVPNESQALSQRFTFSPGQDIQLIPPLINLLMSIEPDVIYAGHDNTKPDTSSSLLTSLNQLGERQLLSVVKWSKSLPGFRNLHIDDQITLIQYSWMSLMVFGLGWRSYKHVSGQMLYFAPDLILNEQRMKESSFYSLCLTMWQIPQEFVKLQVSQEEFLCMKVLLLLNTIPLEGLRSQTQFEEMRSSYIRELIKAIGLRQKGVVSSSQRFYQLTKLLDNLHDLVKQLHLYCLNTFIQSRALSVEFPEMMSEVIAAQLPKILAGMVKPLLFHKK

For the compound `C1CCN(CN2CCCCC2)CC1`, the outcome in assay [1], in [2], in [3], in [4] and in [5] was inactive.
As to `CCCC(CCC)C(N)=O`, the compound was classed as inactive in assay [1], in assay [2], in assay [3], in [4] and in assay [5].
With `COc1cc2c(cc1OC)CC(=O)N(CCCN(C)C[C@H]1Cc3cc(OC)c(OC)cc31)CC2`, the call in [1], in [2], in assay [3], in [4], in assay [6] and in assay [5] was inactive.
As to `OCC(CO)N[C@H]1C[C@](O)(CO)[C@@H](O)[C@H](O)[C@H]1O`, the compound was called inactive in assay [1], in assay [2], in [3], in assay [4] and in assay [6].
Turning to `CC(=O)OCC(=O)[C@@]1(O)CCC2C3CCC4=CC(=O)CC[C@]4(C)C3C(O)C[C@@]21C` (stereo not given in full), the result in assay [1], in assay [2], in assay [3], in assay [4], in assay [6] and in [5] was inactive. Further, the outcome with PGR (gene 5241) was inactive.
Regarding `C1OCOCO1`, the result in assay [1], in assay [2], in assay [3], in assay [4], in assay [6] and in assay [5] was inactive.
For the compound `[O]=[Zr]`, the compound was classed as inactive in assay [1], in [2], in assay [3], in assay [4] and in assay [6].
Turning to `O=C(O)C=CC(=O)Nc1ccc(S(=O)(=O)Nc2nccs2)cc1`, the result in [1], in [2], in assay [3] and in assay [7] was inactive.
As to `C(=C/c1ccccc1)/c1ccccc1`, the call in [1], in [2], in [3], in [4] and in [6] was inactive.
Take `O=C1C2CC3CC1CC(O)(C3)C2`: the call in assay [1], in assay [2], in assay [3], in [4] and in assay [5] was inactive.
Consider `N=C(N)c1ccc2cc(OC(=O)c3ccc(N=C(N)N)cc3)ccc2c1`, for which the compound was classed as inactive in assay [1], in assay [2], in assay [3], in assay [4] and in assay [6].
As for `COc1cc(C(=O)OC(COCCC(C)C)CN2CCOCC2)cc(OC)c1OC` (stereo not given), the compound was called inactive in assay [1], in [2], in assay [3] and in assay [7].
Consider `CC(C)(O)C#CC(C)(C)O`, for which the compound was called inactive in assay [1], in [2], in assay [3], in [4] and in [6].
Consider `Cc1ncc(CSSCc2cnc(C)c(O)c2CO)c(CO)c1O`, for which the compound was called inactive in assay [1], in [2], in assay [3], in [4], in assay [6] and in assay [5].
Turning to `CCO`, the compound was classed as inactive in assay [1], in assay [2], in assay [3], in [4], in assay [6] and in assay [5].
Take `CC(=O)N(O)CCCCCNC(=O)CCC(=O)N(O)CCCCCNC(=O)CCC(=O)N(O)CCCCCN`: the result in [1], in assay [2], in [3], in assay [4] and in assay [5] was inactive.
Consider `SCCSCCS`, for which the compound was classed as inactive in assay [1], in [2], in assay [3], in assay [4], in assay [6] and in [5].
In the case of `COc1ccc(C(=O)N2CCN(CC(=O)N3CCOCC3)CC2)cc1`, the outcome in assay [1], in assay [2], in assay [3], in assay [4], in [6] and in assay [5] was inactive.
For the compound `CCc1nccnc1CC`, the compound was classed as inactive in [1], in [2], in assay [3], in assay [4], in assay [6] and in [5].
On to `O=C(CCCN1CCN(c2ccccn2)CC1)c1ccc(F)cc1`, for which the call in assay [1], in [2], in assay [3], in [4], in assay [6] and in assay [5] was inactive.
Consider `Cc1ccccc1OCC(O)CO` (stereo not given), for which the compound was classed as inactive in assay [1], in [2], in assay [3], in assay [4], in [6] and in assay [5].
`CCCCCC=CCC=CCCCCCCCC(=O)OCC`: the compound was classed as inactive in assay [1], in assay [2], in assay [3] and in [7].
As to `OCCN1CCN(CC/C=C2/c3ccccc3Sc3ccc(Cl)cc32)CC1`, the compound was classed as inactive in assay [1], in assay [2], in [3] and in assay [7].
Take `CC(=O)O[C@H]1C[C@@H]2CC[C@@H]3[C@H](CC[C@@]4(C)[C@H]3C[C@H]([N+]3(C)CCCCC3)[C@@H]4OC(C)=O)[C@@]2(C)C[C@@H]1N1CCCCC1`: the call in assay [1], in assay [2], in assay [3], in assay [4], in [6] and in assay [5] was inactive.
For `CC(C)CN(C[C@@H](OP(=O)(O)O)[C@H](Cc1ccccc1)NC(=O)O[C@H]1CCOC1)S(=O)(=O)c1ccc(N)cc1`, the outcome in [1], in assay [2], in assay [3], in assay [7] and in assay [8] was inactive.
As for `CC1=C(O)C(=O)OC1C` (stereo not given), the result in [1], in assay [2], in assay [3], in [7], in assay [8] and in [6] was inactive.
For `O=C1CCC(=O)O1`, the compound was called inactive in assay [1], in [2], in assay [3], in assay [7] and in assay [8].
`COc1cc(C)c(Cc2cnc(N)nc2N)cc1OC`: the outcome in assay [1], in [2], in assay [3], in [7] and in assay [8] was inactive.
In the case of `CCCCCCCCCCCCCCCC[N+](C)(C)CCN(Cc1ccc(OC)cc1)c1ncccn1`, the outcome in assay [1], in [2], in [3], in assay [8], in assay [6] and in [5] was inactive. For the same compound, in [7], the half-maximal activity concentration (AC50) was 17.3 µM (active).
For the compound `C[C@H]1C[C@H]2[C@@H]3CCC4=CC(=O)C=C[C@]4(C)[C@H]3C(=O)C[C@]2(C)[C@@]1(O)C(=O)CO`, the result in assay [1], in [2], in assay [3], in assay [7] and in assay [8] was inactive.
Take `CC(=O)NO`: the outcome in assay [1], in assay [2], in assay [3], in assay [7], in [8] and in [6] was inactive.
`Oc1ccccc1C=NCc1ccccc1`: the compound was called inactive in assay [1], in assay [2], in [3], in assay [7], in [8] and in assay [6]. The result in assay [5] was inactive.
`O=C(O)Cc1cccc(-c2cc(CCCCCCc3ccc(O[C@H]4O[C@H](CO)[C@@H](O)[C@H](O)[C@@H]4O)c(-c4cccc(CC(=O)O)c4)c3)ccc2O[C@H]2O[C@H](CO)[C@@H](O)[C@H](O)[C@@H]2O)c1`: the outcome in assay [1], in [2], in assay [3], in assay [7], in [8] and in [6] was inactive.

As usually defined, the AC50 is the concentration giving half of the maximal activity seen.

The record behind these values is PubChem BioAssay (EPA / NIEHS).
